Results filed as inconclusive are left out. Active and inactive are the calls of the source.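 The calls were made as follows, unless noted: active = percent response above a set limit, the screen-wide mean plus 3 SD (cut at about 130% in these data); inactive = the rest.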
Assays:
[1] = yeast TOR pathway RPL19A-GFP modulators, primary screen, cell-based, S. cerevisiae, multiplex flow cytometry (AID 1862; in the data active = percent of DMSO control GFP below about 86%;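 also: lower values mimic rapamycin by blocking the RPL19A rise seen in DMSO cells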); conditions: S. cerevisiae RPL19A-GFP strain, flow cytometry fluorescence, 3 h; at 10 µM; stronger effect = lower value
[2] = modulators of MEP2-GFP levels in yeast, primary screen, S. cerevisiae, multiplex flow cytometry (AID 1867;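 active = GFP response, as percent of the DMSO control, above the screen-wide mean plus 3 SD, about 139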;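 also: median GFP channel fluorescence of barcode-gated MEP2-GFP cells measured by flow cytometry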); conditions: S. cerevisiae MEP2-GFP strain, 3 h, at 10 µM, stronger effect = higher value, 100% means same as DMSO wells
[3] = modulators of CIT2-GFP expression in yeast, primary screen, S. cerevisiae, GFP fusion, multiplex flow cytometry (AID 1870); conditions: 3 h, at 10 µM, stronger effect = higher value;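 also: barcoded CIT2-GFP strain pooled with four other GFP strains with rapamycin as positive control; median GFP fluorescence per well over plate mean of DMSO wells so 100% = DMSO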
[4] = modulators of LAP4-GFP expression in yeast, primary screen, S. cerevisiae, multiplex flow cytometry (AID 1873;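 active = GFP signal, as percent of the solvent control, above the screen mean plus 3 SD, about 149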); conditions: 3 h, at 10 µM, stronger effect = higher value
[5] = modulators of AGP1-GFP expression in yeast TOR pathway, primary screen, cell-based, multiplex flow cytometry, S. cerevisiae (AID 1887;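 active = GFP signal above the screen-wide mean plus 3 SD, that is over about 124.5% of the solvent control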;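 also: AGP1-GFP fusion strain of S. cerevisiae within a five-strain barcoded multiplex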); conditions: 3 h, at 10 µM, stronger effect = higher value
[6] = inhibitors of CD8+ T cell-vesicle binding, pilot screen, LFA-1/ICAM-1 modulator project, MLPCN validation set, flow cytometry (AID 2523;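 active = response below a set limit, under 55% cells CD8-positive and vesicle-bound, and CD8 cells' 90th-percentile brightness under 279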;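 as to vesicle binding response: mean PE anti-B7-1 fluorescence of CD8+ cells relative to row control; 100% = QL9-loaded vesicles with DMSO vehicle in the same plate row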); conditions: 2C mouse CD8+ T cells, at 7 µM, stronger effect = lower value; double positive events: measured here: CD8+/vesicle+ event percentage
[7] = target: Integrin beta-1 (Homo sapiens) + Integrin alpha-4 (Homo sapiens) (UniProt P13612+P05556); experiment: inhibition of HUTS-21 binding to VLA-4, pilot screen, VLA-4 allosteric modulator project, U937 cells, HUTS-21 mAb, flow cytometry, validation set (AID 2674;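 active = inhibition above 50%, about 3 SD of the validation set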;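 also: antibody binding induced by the VLA-4 ligand LDV present at three times its Kd; 0% = LDV ligand with antibody and no compound and 100% = antibody without LDV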); conditions: HUTS-21 LIBS mAb binding, at 6.7 µM, stronger effect = higher value, binding induced by LDV ligand
Chain of Integrin beta-1 (Homo sapiens) + Integrin alpha-4 (Homo sapiens) (P05556 whole entry, looked up): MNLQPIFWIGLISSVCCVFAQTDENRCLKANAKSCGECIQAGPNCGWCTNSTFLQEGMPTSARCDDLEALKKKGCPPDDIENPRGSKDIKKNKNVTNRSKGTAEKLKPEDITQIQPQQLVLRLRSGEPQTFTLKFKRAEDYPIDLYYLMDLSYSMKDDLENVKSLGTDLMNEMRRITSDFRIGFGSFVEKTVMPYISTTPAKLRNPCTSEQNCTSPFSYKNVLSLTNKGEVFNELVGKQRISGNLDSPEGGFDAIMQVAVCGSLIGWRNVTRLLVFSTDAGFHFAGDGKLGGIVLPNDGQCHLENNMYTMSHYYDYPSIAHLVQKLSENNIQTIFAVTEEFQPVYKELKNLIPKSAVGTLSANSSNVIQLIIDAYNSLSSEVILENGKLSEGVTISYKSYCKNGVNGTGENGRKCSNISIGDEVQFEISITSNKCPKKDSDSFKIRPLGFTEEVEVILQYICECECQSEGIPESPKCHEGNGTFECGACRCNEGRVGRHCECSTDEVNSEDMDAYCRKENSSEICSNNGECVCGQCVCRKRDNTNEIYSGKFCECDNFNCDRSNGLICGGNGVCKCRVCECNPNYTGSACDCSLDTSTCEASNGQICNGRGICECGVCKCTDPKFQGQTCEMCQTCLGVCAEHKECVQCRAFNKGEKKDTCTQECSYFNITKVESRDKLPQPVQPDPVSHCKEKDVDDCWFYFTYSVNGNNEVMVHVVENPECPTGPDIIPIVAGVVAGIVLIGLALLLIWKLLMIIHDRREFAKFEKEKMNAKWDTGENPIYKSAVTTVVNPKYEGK
Chain of Integrin beta-1 (Homo sapiens) + Integrin alpha-4 (Homo sapiens) (P13612 whole entry, looked up): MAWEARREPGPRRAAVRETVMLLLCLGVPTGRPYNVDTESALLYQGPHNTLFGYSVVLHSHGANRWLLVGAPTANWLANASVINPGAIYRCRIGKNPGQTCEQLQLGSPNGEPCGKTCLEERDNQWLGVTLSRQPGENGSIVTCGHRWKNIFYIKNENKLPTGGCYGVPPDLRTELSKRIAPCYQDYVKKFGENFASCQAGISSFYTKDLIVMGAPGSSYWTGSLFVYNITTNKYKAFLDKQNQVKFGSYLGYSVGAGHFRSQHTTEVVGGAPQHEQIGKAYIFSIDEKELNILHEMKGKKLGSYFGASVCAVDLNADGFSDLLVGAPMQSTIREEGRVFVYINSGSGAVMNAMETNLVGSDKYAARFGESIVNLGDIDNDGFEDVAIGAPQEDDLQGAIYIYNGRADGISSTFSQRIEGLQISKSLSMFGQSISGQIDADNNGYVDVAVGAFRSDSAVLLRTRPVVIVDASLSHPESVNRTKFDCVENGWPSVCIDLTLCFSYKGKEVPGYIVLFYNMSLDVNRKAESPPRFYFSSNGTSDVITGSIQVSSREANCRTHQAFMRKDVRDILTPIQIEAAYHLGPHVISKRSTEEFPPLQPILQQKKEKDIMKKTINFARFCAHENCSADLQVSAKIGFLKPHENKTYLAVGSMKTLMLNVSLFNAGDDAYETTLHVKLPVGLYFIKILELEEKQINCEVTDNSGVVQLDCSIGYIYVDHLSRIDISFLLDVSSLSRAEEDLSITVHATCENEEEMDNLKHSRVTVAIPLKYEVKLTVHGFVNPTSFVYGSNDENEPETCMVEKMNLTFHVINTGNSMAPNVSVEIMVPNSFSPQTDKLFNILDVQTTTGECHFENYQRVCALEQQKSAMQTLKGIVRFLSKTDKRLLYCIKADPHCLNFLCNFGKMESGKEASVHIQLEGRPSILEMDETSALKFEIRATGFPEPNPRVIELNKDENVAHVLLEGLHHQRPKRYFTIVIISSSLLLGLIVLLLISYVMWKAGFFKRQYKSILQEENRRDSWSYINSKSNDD

[8] = superoxide lowering in aged yeast cells, pilot screen, validation compound set (AID 2706;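 active = superoxide response below 65% of plate, a cut near 3 SD across the whole screen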;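 also: yeast exposed to compound for one week at 30 degrees C before staining; 100% = mean of all compound wells on the same plate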); conditions: S. cerevisiae aging, superoxide DHE fluorescence; at 10 µM; stronger effect = lower value
[9] = target: Beta-adrenergic receptor kinase 1 (Homo sapiens) (UniProt P25098); experiment: GRK2 binders displacing RNA aptamer, biochemical, validation, human GRK2, bead flow cytometry (AID 488806;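 active = aptamer binding inhibition above 30%, about 3 SD of noise from non-fluorescent compounds; inactive = inhibition at or below 30%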); conditions: bead-bound GRK2, FAM-aptamer displacement, at 10 µM, stronger effect = higher value
Chain of Beta-adrenergic receptor kinase 1 (Homo sapiens) (P25098 whole entry, looked up): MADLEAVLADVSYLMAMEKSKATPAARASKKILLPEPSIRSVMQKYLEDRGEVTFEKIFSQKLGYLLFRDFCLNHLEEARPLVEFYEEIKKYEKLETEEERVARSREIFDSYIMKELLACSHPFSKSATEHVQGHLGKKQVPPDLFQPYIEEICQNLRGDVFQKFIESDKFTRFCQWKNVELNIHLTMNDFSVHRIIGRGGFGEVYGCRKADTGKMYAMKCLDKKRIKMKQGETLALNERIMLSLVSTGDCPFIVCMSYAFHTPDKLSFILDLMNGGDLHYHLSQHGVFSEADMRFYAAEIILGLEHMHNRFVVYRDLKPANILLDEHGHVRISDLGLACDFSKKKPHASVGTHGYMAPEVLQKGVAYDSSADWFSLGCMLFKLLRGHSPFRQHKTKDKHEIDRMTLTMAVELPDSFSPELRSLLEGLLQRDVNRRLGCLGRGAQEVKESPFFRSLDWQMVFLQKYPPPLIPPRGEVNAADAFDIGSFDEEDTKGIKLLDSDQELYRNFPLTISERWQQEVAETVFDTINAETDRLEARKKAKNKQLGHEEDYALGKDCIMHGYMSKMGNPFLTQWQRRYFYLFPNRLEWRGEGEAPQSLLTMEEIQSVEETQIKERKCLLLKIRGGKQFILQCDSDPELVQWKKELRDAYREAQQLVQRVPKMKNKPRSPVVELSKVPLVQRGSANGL

[10] = target: Beta-2 adrenergic receptor (Homo sapiens) (UniProt P07550); experiment: beta2AR agonists driving receptor internalization, pilot screen, cell-based, FAP fluorogen, flow cytometry, validation set (AID 504459;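 active = percent response above 42, roughly 3 SD of non-fluorescent test compounds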;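 also: agonist-driven loss of surface beta2AR via internalization measured by FAP dye flow cytometry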); conditions: Am2.2-beta2AR cells, FAP surface receptor flow cytometry; at 10 µM; stronger effect = higher value
Chain of Beta-2 adrenergic receptor (Homo sapiens) (P07550 whole entry, looked up): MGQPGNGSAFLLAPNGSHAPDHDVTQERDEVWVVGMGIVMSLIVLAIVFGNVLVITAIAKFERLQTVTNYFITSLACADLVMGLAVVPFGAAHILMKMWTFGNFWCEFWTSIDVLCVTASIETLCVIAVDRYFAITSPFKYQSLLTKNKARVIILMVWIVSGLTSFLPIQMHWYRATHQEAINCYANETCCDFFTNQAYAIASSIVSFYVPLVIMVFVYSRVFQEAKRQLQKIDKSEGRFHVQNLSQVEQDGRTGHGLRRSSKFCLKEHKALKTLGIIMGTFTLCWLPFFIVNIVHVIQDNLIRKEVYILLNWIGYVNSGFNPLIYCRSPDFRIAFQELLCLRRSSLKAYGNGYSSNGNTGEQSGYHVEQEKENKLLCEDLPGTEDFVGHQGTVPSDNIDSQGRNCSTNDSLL

[11] = target: AP-2 complex subunit beta (Homo sapiens) (UniProt P63010); experiment: inhibitors of arrestin peptide binding to AP2, pilot screen, biochemical, validation set, GST-AP2 beads, flow cytometry (AID 504541;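 active = inhibition above 54%, about 3 SD of non-fluorescent compounds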;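 also: AP2 carries R879A mutation and is captured from E. coli lysate; bead-bound FITC arrestin peptide fluorescence measuring arrestin peptide binding to AP2; 0% = DMSO wells and 100% = excess unlabeled arrestin peptide control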); conditions: FITC arrestin peptide, at 10 µM, stronger effect = higher value, AP2 beta2 appendage fragment, R879A mutant
Chain of AP-2 complex subunit beta (Homo sapiens) (P63010 whole entry, looked up, the tested form may be a part, one chain of several): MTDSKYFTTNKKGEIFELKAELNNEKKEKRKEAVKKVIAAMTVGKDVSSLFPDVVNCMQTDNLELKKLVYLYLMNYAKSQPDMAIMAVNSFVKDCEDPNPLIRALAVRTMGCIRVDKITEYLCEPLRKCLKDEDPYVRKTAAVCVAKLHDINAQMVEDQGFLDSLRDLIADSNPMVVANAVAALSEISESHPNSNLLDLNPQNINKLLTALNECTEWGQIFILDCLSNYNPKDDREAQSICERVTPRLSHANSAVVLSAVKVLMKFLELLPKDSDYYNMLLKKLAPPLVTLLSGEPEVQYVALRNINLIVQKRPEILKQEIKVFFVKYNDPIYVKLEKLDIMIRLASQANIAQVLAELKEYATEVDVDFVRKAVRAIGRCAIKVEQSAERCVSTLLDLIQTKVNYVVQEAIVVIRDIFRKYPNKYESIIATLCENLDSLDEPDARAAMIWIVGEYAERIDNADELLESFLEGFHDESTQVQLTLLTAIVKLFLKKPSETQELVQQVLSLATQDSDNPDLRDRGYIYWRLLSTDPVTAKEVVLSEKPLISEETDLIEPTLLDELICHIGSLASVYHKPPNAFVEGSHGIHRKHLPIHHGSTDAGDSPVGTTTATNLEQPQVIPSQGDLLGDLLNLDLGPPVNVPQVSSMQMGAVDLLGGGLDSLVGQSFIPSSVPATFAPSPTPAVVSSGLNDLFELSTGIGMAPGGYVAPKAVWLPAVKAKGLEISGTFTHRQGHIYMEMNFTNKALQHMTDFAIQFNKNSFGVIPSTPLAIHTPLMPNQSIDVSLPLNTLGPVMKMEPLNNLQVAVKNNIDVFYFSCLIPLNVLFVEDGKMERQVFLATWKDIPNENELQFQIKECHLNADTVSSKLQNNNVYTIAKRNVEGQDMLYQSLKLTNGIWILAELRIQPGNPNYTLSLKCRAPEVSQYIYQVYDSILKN

[12] = yeast V-ATPase proton transport modulators, S. cerevisiae, pHLuorin, HTS validation (AID 504600; in the data active = response above about 15%;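 also: plate controls were DMSO for no effect and reference compound for full effect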); conditions: S. cerevisiae pHLuorin cytosolic pH, at 10 µM, stronger effect = higher value
[13] = system: anti-desmoglein-3 scFv antibody binding to human DSG3; experiment: inhibitors of anti-DSG3 scFv binding to DSG3, pilot screen, biochemical, validation compound set, bead-based, flow cytometry (AID 588368;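 active = binding below the plate cutoff, the plate median minus 3 SD, with a reading above zero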;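 also: signal is the median channel fluorescence of bead-bound GFP antibody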); conditions: Protein G beads, DSG3-Fc, scFv-GFP binding, at 10 µM, stronger effect = lower value
[14] = inhibitors of fungal efflux pumps CDR1, CDR2, MDR1, pilot screen, validation compound set, multiplex, phenotypic (AID 588506;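 active = efflux inhibition above 0.42, the validation set average plus 4 SD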;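 also: Nile Red retained in cells so higher fluorescence means more efflux inhibition; 0 = negative control wells and 1 = enniatin B 25 µM full block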); conditions: S. cerevisiae pump-expressing triplex, Nile Red efflux flow cytometry; at 10 µM; stronger effect = higher value; the pumps come from Candida albicans
[15] = target: ATP-binding cassette sub-family B member 6 (Homo sapiens) (UniProt Q9NP58); experiment: ABCB6 transporter inhibitors, pilot screen, K562-ABCB6 cells, flow cytometry, validation set (AID 588550;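 active = inhibition above the screen-wide mean plus 3 SD, about 51%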;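 also: 0% = DMSO wells and 100% = benzethonium chloride 70 µM positive control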); conditions: K562-ABCB6 porphyrin accumulation, 1 h, at 10 µM, stronger effect = higher value
Chain of ATP-binding cassette sub-family B member 6 (Homo sapiens) (Q9NP58 whole entry, looked up): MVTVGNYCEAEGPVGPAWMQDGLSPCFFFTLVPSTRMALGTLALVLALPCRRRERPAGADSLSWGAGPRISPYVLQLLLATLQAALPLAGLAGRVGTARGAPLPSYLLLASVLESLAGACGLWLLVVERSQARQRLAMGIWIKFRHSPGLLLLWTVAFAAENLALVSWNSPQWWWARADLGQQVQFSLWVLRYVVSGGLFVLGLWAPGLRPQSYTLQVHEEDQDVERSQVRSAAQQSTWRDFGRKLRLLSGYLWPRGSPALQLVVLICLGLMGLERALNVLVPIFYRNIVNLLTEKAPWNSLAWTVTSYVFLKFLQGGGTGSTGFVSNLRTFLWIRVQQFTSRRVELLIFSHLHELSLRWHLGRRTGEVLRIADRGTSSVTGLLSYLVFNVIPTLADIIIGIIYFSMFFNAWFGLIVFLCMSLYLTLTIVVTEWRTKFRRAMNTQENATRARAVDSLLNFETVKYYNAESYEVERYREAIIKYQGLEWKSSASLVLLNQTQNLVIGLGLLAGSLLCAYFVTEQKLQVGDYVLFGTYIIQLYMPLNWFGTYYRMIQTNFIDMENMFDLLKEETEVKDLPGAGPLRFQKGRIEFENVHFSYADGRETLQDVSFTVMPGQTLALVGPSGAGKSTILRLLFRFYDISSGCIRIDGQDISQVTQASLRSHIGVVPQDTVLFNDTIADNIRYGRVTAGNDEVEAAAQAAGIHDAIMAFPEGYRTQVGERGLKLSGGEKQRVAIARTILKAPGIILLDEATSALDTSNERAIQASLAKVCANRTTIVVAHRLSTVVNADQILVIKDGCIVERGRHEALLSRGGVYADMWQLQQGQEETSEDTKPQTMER

[16] = promoters of myeloid differentiation in arrested cells, primary screen, cell-based, GFP/MAC1 double positive, flow cytometry, validation set (AID 588685;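 active = differentiation response of at least 50%, scaled between solvent and reference control, from cells with both markers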;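 also: compound exposure lasts four days before antibody staining and flow analysis; 0% = DMSO wells and 100% = 5 µM fulvestrant positive control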); conditions: ER-HoxA9 marrow cells, stronger effect = higher value, normalized: vehicle 0, fulvestrant 100

Compound | percent of DMSO control GFP [1] | GFP response vs DMSO [2] | percent response of DMSO control [3] | GFP response vs DMSO [4] | GFP response, % of DMSO [5] | double positive events [6] | vesicle binding response [6] | inhibition [7] | superoxide response (% of plate) [8] | aptamer binding inhibition [9] | response [10] | inhibition [11] | response [12] | binding (% of control) [13] | efflux inhibition (fraction of control) [14] | inhibition [15] | differentiation response [16]
CC(C)(C)OC(=O)COc1cc(OCC(=O)OC(C)(C)C)c2c(=O)cc(-c3ccccc3)oc2c1 | 105% (inactive) | 107% (inactive) | 102% (inactive) | 105% (inactive) | 100% (inactive) | 60.3% | 77.9% (inactive) | -29.2% (inactive) | 94.8% (inactive) | 1% (inactive) | -17% (inactive) | -7.67% (inactive) | 2.77% (inactive) | 105% (inactive) | -0.07 (inactive) | 35% (inactive) | -4.57% (inactive)
NCc1ccccc1COc1ccccc1 | 105% (inactive) | 109% (inactive) | 102% (inactive) | 117% (inactive) | 111% (inactive) | 62.7% | 179% (inactive) | 2.3% (inactive) | 96.7% (inactive) | 0% (inactive) | 4.62% (inactive) | 57% (active) | -3.28% (inactive) | 98% (inactive) | 0.05 (inactive) | 6% (inactive) | -15.2% (inactive)
Cc1cc(=O)[nH]c(=S)[nH]1 | 97% (inactive) | 109% (inactive) | 106% (inactive) | 79.2% (inactive) | 96.6% (inactive) | 64.4% | 223% (inactive) | 12.3% (inactive) | 113% (inactive) | -9% (inactive) | -11.1% (inactive) | -0.05% (inactive) | 0.42% (inactive) | 104% (inactive) | 0.12 (inactive) | 12% (inactive) | 0.82% (inactive)
Cc1cccc(C)c1NC(=O)C1CCCCN1C (stereo unspecified) | 102% (inactive) | 104% (inactive) | 97.8% (inactive) | 90.1% (inactive) | 97% (inactive) | 62.6% | 92.5% (inactive) | -4.6% (inactive) | 104% (inactive) | 5% (inactive) | 10.4% (inactive) | 15.4% (inactive) | 0.17% (inactive) | 98.2% (inactive) | -0.01 (inactive) | 1% (inactive) | -1.71% (inactive)
Cc1ccc(-n2cc(CNCCN3CCOC3=O)c(-c3ccc(F)cc3)n2)cc1 | 103% (inactive) | 107% (inactive) | 108% (inactive) | 85% (inactive) | 96.5% (inactive) | 59.3% | 129% (inactive) | 9.63% (inactive) | 109% (inactive) | 2% (inactive) | -24.7% (inactive) | -0.44% (inactive) | -4.84% (inactive) | 104% (inactive) | -0.36 (inactive) | 4% (inactive) | -1.65% (inactive)
Cc1ccc([N+](=O)[O-])cc1NC1OC(CO)C(O)C1O (stereo unspecified) | 102% (inactive) | 105% (inactive) | 104% (inactive) | 120% (inactive) | 109% (inactive) | 56.8% | 186% (inactive) | -16.4% (inactive) | 108% (inactive) | 4% (inactive) | -23% (inactive) | 7.17% (inactive) | 2.59% (inactive) | 103% (inactive) | -0.04 (inactive) | 3% (inactive) | 2.89% (inactive)
O=C(CS(=O)(=O)c1ccccc1)c1ccc2c(c1)OCCO2 | 99.7% (inactive) | 103% (inactive) | 100% (inactive) | 112% (inactive) | 113% (inactive) | 57.1% | 194% (inactive) | -9.63% (inactive) | 98.2% (inactive) | 4% (inactive) | -29.9% (inactive) | -15.5% (inactive) | -0.24% (inactive) | 103% (inactive) | 0.12 (inactive) | 5% (inactive) | -1.05% (inactive)
Cc1ccc(S(=O)(=O)n2ccnc2)cc1C | 98.4% (inactive) | 112% (inactive) | 99.6% (inactive) | 108% (inactive) | 121% (inactive) | 60.3% | 160% (inactive) | 6.55% (inactive) | 95.2% (inactive) | 1% (inactive) | -20.5% (inactive) | -13.3% (inactive) | 1.99% (inactive) | 102% (inactive) | -0.09 (inactive) | 3% (inactive) | -2.03% (inactive)
Cc1coc2c1c(C)cc1oc(=O)c(Cc3ccccc3)c(C)c12 | 100% (inactive) | 98.7% (inactive) | 102% (inactive) | 93.7% (inactive) | 101% (inactive) | 56.9% | 138% (inactive) | -11.8% (inactive) | 90.7% (inactive) | -1% (inactive) | -0.64% (inactive) | 16.9% (inactive) | 18.1% (active) | 97.9% (inactive) | -0.14 (inactive) | 1% (inactive) | -8.96% (inactive)
Cc1ccc(C2CC(c3cccs3)=NN2C(=O)c2ccco2)o1 (stereo unspecified) | 92.6% (inactive) | 87.6% (inactive) | 89.3% (inactive) | 82.8% (inactive) | 87% (inactive) | 62.2% | 135% (inactive) | 2.93% (inactive) | 106% (inactive) | -1% (inactive) | -25.7% (inactive) | -17.3% (inactive) | -7.57% (inactive) | 107% (inactive) | 0.275 (inactive) | -1% (inactive) | 1.28% (inactive)
O=C(NCc1ccc(N2CCCC2=O)cc1)c1cccc(Cl)c1 | 102% (inactive) | 101% (inactive) | 111% (inactive) | 105% (inactive) | 99.4% (inactive) | 57.4% | 215% (inactive) | -1.49% (inactive) | 101% (inactive) | 1% (inactive) | -4.33% (inactive) | 7.63% (inactive) | -1.49% (inactive) | 106% (inactive) | -0.14 (inactive) | 0% (inactive) | -5.62% (inactive)
CC[N+](C)(C)c1cccc(O)c1 | 103% (inactive) | 99.3% (inactive) | 112% (inactive) | 97.3% (inactive) | 102% (inactive) | 57.5% | 123% (inactive) | -0.45% (inactive) | 90.1% (inactive) | 56% (active) | -3.94% (inactive) | -0.12% (inactive) | -0.97% (inactive) | 103% (inactive) | -0.17 (inactive) | -7% (inactive) | 7.09% (inactive)
CCOCCn1c(C(C)O)nc2ccccc21 (stereo unspecified) | 105% (inactive) | 96.2% (inactive) | 111% (inactive) | 98% (inactive) | 104% (inactive) | 62.6% | 278% (inactive) | 20.3% (inactive) | 89.7% (inactive) | 1% (inactive) | -7.33% (inactive) | -8.14% (inactive) | 4.51% (inactive) | 95.3% (inactive) | 0.02 (inactive) | -3% (inactive) | 7.09% (inactive)
Cc1cc(O)c(C(=O)Cc2csc(C)n2)c(O)c1 | 102% (inactive) | 109% (inactive) | 98.2% (inactive) | 112% (inactive) | 96.1% (inactive) | 56.7% | 15.7% (inactive) | 1.12% (inactive) | 104% (inactive) | 5% (inactive) | 2.72% (inactive) | 6.62% (inactive) | -0.65% (inactive) | 99.5% (inactive) | 0.46 (active) | 2% (inactive) | 6.49% (inactive)
COc1ccc2oc(-c3ccco3)cc(=O)c2c1 | 103% (inactive) | 92.4% (inactive) | 100% (inactive) | 88% (inactive) | 83.7% (inactive) | 59.1% | 23.9% (inactive) | -8.9% (inactive) | 96.6% (inactive) | 3% (inactive) | -0.39% (inactive) | -28.7% (inactive) | 2.89% (inactive) | 100% (inactive) | -0.28 (inactive) | 8% (inactive) | -3.4% (inactive)
Cc1cccc(Oc2coc3cc(OC(=O)c4cncc(Br)c4)ccc3c2=O)c1 | 98% (inactive) | 111% (inactive) | 95.8% (inactive) | 126% (inactive) | 100% (inactive) | 64.8% | 224% (inactive) | -4.52% (inactive) | 78.9% (inactive) | 1% (inactive) | 9.93% (inactive) | -11.9% (inactive) | 1.76% (inactive) | 99.1% (inactive) | 0.33 (inactive) | 103% (active) | 10.4% (inactive)
O=C(O)CCC(=O)c1ccc(-c2ccccc2)cc1 | 102% (inactive) | 102% (inactive) | 102% (inactive) | 125% (inactive) | 108% (inactive) | 65.4% | 245% (inactive) | -9.13% (inactive) | 99.8% (inactive) | -1% (inactive) | 11.2% (inactive) | 10.7% (inactive) | -4.64% (inactive) | 103% (inactive) | 0.36 (inactive) | 0% (inactive) | -11.9% (inactive)
CCC[C@@H]1C[C@@H](C(=O)N[C@H]([C@@H](C)O)[C@H]2O[C@H](SC)[C@H](O)[C@@H](O)C2O)N(C)C1 (stereo partly specified) | 92.8% (inactive) | 120% (inactive) | 97.9% (inactive) | 80.9% (inactive) | 90.1% (inactive) | 66.2% | 177% (inactive) | 3.55% (inactive) | 99.1% (inactive) | 5% (inactive) | -3.92% (inactive) | -1.72% (inactive) | 3.43% (inactive) | 106% (inactive) | -0.17 (inactive) | 10% (inactive) | -4.09% (inactive)

From PubChem BioAssay
